The supplement of paper PMC10849652
Targets with a hit are over-represented here; the source holds about 8,800 in all. About 0.5% of all pairs of compound and target were hits. A number with no mark means an inactive call.

Key:
Assay in all cases: log2 fold change, soluble protein after heating vs DMSO (PISA); higher = thermal stabilisation; K562 lysate, 10 uM; active = over 0.2 and 3.5 SD of the protein, either way, in both replicates (recomputed)
[1] = compound: CS(=O)(=O)CCNCc1ccc(-c2ccc3ncnc(Nc4ccc(OCc5cccc(F)c5)c(Cl)c4)c3c2)o1 [lapatinib]
Method in brief: (§1)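 Soluble protein was defined as the supernatant remaining after 21,000xg for 90 min, following pooling of heated aliquots and adjustment to 0.5% NP-40 at 4°C. Before that, crude K562 extract at 1 mg/mL protein in PBS pH 7.4 with 1 mM MgCl2 was treated with 10 μM compound for 30 min and heated for 3 min across 48°C-58°C. Quantification used TMTpro 16plex LC-MS/MS with channel sums equalised, and values are log-two fold changes in thermal stability relative to solvent controls from duplicates.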

[2] = compound: CS(=O)(=O)N1CCN(Cc2cc3nc(-c4cccc5[nH]ncc45)nc(N4CCOCC4)c3s2)CC1 [pictilisib]
Method in brief: as §1

[3] = compound: C[C@@H](Oc1cc(-c2cnn(C3CCNCC3)c2)cnc1N)c1c(Cl)ccc(F)c1Cl [crizotinib]
Method in brief: as §1

[4] = compound: C[C@H](C1=CC=C(C=C1)C(=O)NC2=C3C=CNC3=NC=C2)N
Method in brief: as §1

[5] = compound: C[C@H](Nc1ncnc2nc[nH]c12)c1cc2cccc(Cl)c2c(=O)n1-c1ccccc1 [duvelisib]
Method in brief: as §1

[6] = compound: Cc1cc(Nc2cc(CN3CCOCC3)c3nc(C)c(Cc4ccc(Cl)cc4F)n3n2)n[nH]1 [gandotinib]
Method in brief: as §1

[7] = compound: Cc1cc(Nc2cc(N3CCN(C)CC3)nc(Sc3ccc(NC(=O)C4CC4)cc3)n2)n[nH]1 [tozasertib]
Method in brief: as §1

[8] = compound: Cc1ccc(-n2nc(C(C)(C)C)cc2NC(=O)Nc2ccc(OCCN3CCOCC3)c3ccccc23)cc1 [doramapimod]
Method in brief: as §1

[9] = compound: Cc1ccc(NC(=O)c2ccc(CN3CC[C@H](N(C)C)C3)c(C(F)(F)F)c2)cc1Nc1nccc(-c2cncnc2)n1 [bafetinib]
Method in brief: as §1

[10] = compound: Cc1cccc(CC(=O)N2CCc3c2ccc(-c2cn(C)c4ncnc(N)c24)c3F)n1
Method in brief: as §1

[11] = compound: Cc1cn(-c2cc(NC(=O)c3ccc(C)c(Nc4nccc(-c5cccnc5)n4)c3)cc(C(F)(F)F)c2)cn1 [nilotinib]
Method in brief: as §1

[12] = compound: Cc1nc(Nc2n[nH]c3c2CN(C(=O)N[C@H](CN(C)C)c2ccccc2)C3(C)C)c2sccc2n1
Method in brief: as §1

[13] = compound: Cc1nc(Nc2ncc(C(=O)Nc3c(C)cccc3Cl)s2)cc(N2CCN(CCO)CC2)n1 [dasatinib]
Method in brief: as §1

[14] = compound: Cc1ncc(-c2ccnc(Nc3ccc(S(C)(=O)=O)cc3)n2)n1C(C)C
Method in brief: as §1

[15] = compound: Cn1cc(-c2ccc3c(c2)CCN3C(=O)Cc2cccc(C(F)(F)F)c2)c2c(N)ncnc21
Method in brief: as §1

[16] = compound: Cn1cc(CNCC2CCN(c3ncc(C(=O)NO)cn3)CC2)c2ccccc21 [quisinostat]
Method in brief: as §1

[17] = compound: Cn1cncc1[C@@](N)(c1ccc(Cl)cc1)c1ccc2c(c1)c(-c1cccc(Cl)c1)cc(=O)n2C [tipifarnib]
Method in brief: as §1

[18] = compound: NC(=O)Nc1cc(-c2cccc(F)c2)sc1C(=O)N[C@H]1CCCNC1
Method in brief: as §1

[19] = compound: NC(=O)c1cnc(N[C@@H]2CCCC[C@@H]2N)nc1Nc1cccc(-n2nccn2)c1
Method in brief: as §1

[20] = compound: NC1(c2ccc(-c3nc4ccn5c(=O)[nH]nc5c4cc3-c3ccccc3)cc2)CCC1
Method in brief: as §1

Chain of UniProt Q9BRQ8 (Q9BRQ8 whole entry, looked up): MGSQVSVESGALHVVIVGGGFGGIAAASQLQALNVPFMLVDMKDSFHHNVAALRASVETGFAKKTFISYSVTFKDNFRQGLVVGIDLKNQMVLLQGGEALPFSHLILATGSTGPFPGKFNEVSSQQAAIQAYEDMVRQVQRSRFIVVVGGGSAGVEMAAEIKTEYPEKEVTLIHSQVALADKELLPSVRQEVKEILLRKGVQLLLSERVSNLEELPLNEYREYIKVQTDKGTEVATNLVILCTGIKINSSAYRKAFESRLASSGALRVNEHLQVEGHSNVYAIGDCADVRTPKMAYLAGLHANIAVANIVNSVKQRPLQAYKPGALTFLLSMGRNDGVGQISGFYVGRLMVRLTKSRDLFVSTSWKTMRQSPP
Chain of UniProt Q9H1I8 (Q9H1I8 whole entry, looked up): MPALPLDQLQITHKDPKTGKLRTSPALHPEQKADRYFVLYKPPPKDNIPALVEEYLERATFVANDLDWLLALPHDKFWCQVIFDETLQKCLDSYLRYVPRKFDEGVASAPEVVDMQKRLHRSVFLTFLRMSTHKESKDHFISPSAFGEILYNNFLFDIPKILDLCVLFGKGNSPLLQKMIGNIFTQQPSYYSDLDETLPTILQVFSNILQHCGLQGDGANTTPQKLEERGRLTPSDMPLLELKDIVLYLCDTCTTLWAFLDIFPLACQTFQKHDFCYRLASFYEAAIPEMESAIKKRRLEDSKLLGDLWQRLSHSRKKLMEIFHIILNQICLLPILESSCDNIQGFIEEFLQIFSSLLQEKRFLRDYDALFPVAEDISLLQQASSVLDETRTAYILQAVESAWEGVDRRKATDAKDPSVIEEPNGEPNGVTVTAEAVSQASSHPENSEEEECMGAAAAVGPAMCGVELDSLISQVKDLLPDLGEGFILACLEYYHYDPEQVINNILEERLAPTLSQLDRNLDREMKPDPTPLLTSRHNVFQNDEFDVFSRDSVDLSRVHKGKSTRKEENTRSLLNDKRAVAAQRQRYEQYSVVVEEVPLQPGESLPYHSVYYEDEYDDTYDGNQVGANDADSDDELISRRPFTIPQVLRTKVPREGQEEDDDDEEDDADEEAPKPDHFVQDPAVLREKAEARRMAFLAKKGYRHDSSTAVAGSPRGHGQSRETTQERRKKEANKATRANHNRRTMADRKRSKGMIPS
Chain of UniProt P51825 (P51825 whole entry, looked up): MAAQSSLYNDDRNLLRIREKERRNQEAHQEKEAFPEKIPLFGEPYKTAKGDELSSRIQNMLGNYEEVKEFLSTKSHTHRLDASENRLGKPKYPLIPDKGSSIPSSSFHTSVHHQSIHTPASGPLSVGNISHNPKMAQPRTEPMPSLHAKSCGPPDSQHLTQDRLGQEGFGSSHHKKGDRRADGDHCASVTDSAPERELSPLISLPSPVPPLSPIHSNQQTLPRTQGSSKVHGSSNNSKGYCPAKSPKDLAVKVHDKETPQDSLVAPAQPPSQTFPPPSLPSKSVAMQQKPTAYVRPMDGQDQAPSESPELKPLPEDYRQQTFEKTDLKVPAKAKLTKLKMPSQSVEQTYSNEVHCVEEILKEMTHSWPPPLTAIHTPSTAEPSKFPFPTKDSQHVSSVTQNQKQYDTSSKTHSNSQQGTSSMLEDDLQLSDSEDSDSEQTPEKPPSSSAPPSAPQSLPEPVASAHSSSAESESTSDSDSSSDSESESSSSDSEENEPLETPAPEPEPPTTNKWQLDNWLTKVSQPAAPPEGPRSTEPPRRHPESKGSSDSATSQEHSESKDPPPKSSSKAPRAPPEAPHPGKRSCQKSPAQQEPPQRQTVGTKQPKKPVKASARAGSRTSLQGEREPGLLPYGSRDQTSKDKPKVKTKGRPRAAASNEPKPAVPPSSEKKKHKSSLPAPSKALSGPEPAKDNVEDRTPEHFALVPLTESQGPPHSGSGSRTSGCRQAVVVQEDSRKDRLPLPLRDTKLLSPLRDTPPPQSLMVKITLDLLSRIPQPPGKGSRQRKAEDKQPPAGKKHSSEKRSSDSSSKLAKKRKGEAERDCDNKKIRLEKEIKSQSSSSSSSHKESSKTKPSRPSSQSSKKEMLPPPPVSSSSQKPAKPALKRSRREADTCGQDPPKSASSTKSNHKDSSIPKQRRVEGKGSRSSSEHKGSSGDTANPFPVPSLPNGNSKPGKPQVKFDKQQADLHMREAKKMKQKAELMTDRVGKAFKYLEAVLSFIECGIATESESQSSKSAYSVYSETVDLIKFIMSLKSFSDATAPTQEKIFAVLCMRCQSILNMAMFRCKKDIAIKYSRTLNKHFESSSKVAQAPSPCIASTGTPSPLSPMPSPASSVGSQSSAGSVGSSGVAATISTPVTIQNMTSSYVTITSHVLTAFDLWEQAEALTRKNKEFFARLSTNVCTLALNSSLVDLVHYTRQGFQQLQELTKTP
Chain of UniProt P42330 (P42330 whole entry, looked up): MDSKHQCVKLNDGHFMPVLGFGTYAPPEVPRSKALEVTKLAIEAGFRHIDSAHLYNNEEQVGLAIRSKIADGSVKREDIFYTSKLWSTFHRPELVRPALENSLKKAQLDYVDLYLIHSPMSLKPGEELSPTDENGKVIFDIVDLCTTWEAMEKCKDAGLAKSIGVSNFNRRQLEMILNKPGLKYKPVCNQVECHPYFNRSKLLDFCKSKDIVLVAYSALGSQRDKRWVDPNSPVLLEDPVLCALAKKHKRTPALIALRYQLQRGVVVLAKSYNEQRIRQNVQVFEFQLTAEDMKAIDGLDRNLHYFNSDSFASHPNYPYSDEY
Chain of UniProt Q13155 (Q13155 whole entry, looked up): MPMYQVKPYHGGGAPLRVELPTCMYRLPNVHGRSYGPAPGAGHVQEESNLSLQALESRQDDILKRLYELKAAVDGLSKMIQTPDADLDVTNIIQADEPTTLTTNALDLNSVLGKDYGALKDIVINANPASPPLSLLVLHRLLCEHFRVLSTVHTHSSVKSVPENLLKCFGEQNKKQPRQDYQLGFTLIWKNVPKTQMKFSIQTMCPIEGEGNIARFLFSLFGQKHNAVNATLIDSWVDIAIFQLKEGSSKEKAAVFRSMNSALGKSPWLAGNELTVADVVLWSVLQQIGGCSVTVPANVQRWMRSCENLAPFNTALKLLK
Chain of UniProt Q12904 (Q12904 whole entry, looked up): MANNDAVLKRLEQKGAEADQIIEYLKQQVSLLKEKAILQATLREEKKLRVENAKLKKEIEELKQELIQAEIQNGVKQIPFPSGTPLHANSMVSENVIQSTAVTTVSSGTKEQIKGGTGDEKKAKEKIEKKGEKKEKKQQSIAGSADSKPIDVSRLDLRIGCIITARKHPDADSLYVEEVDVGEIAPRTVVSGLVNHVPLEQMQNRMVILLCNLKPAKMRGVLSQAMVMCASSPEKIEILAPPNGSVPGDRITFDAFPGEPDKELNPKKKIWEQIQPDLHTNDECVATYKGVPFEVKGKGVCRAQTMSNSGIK
Chain of UniProt Q9NRW3 (Q9NRW3 whole entry, looked up): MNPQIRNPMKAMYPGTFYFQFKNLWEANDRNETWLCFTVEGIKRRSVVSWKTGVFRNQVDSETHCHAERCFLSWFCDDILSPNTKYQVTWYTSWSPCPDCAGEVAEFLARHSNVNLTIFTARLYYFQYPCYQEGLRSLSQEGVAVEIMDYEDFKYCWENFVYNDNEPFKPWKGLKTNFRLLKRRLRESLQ
Chain of UniProt Q9UHB7 (Q9UHB7 whole entry, looked up): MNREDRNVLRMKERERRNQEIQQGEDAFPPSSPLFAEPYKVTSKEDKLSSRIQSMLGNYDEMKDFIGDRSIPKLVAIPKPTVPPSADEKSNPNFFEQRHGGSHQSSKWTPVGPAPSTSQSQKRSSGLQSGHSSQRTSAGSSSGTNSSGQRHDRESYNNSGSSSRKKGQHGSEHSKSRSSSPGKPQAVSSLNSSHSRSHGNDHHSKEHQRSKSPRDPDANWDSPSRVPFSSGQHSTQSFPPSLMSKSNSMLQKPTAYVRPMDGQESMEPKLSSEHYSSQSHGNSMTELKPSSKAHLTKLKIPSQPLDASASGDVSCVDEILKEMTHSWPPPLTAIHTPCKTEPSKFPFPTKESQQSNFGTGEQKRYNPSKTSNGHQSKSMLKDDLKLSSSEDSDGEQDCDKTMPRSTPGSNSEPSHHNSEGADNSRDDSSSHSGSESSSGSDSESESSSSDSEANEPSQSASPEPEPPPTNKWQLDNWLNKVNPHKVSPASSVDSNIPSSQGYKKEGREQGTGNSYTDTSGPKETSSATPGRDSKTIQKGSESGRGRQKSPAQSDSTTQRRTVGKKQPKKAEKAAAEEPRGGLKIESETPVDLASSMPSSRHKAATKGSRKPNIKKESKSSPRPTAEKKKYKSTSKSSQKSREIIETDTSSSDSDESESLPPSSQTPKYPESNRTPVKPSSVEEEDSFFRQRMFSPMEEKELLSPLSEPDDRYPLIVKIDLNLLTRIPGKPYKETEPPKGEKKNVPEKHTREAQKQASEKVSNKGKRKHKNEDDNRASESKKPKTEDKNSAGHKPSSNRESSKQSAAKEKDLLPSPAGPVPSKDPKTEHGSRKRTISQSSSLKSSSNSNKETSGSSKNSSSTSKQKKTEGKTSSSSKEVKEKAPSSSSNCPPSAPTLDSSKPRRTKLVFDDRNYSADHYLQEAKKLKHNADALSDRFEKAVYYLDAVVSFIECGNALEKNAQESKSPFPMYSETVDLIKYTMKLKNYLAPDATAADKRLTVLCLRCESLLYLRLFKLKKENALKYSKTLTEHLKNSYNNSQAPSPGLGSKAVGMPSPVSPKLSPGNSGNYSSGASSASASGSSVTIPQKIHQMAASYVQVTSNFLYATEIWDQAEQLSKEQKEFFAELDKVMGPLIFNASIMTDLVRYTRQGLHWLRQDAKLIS

Row | Target | log2 fold change [1] | log2 fold change [2] | log2 fold change [3] | log2 fold change [4] | log2 fold change [5] | log2 fold change [6] | log2 fold change [7] | log2 fold change [8] | log2 fold change [9] | log2 fold change [10] | log2 fold change [11] | log2 fold change [12] | log2 fold change [13] | log2 fold change [14] | log2 fold change [15] | log2 fold change [16] | log2 fold change [17] | log2 fold change [18] | log2 fold change [19] | log2 fold change [20]
1 | AMDHD2 isoform 3 (UniProt Q9Y303) | 0.014 | -0.081 | 0.025 | 0.006 | -0.043 | 0.008 | -0.013 | 0.003 | 0.093 | 0.009 | 0.011 | -0.076 | -0.043 | -0.027 | 0.026 | 0.035 | 0.01 | -0.011 | -0.022 | 0.002
2 | AIMP1 isoform 2 (UniProt Q12904) | -0.019 | -0.004 | -0.05 | 0.023 | 0.007 | -0.085 | -0.008 | -0.015 | -0.041 | -0.012 | -0.013 | -0.016 | -0.076 | 0.019 | 0.023 | 0.01 | 0.013 | 0.044 | -0.011 | 0.001
3 | ANKRD52 (UniProt Q8NB46) | -0.133 | -0.036 | -0.11 | -0.004 | 0.01 | 0.012 | 0 | 0.001 | -0.071 | 0.034 | 0.041 | 0.003 | -0.048 | -0.026 | -0.045 | -0.037 | -0.017 | 0.005 | -0.056 | -0.028
4 | AIFM2 (UniProt Q9BRQ8) | 0.132 | -0.024 | 0.06 | -0.143 | 0.004 | 0.507 (active) | -0.014 | 0.307 | 0.086 | 0.089 | 0.057 | -0.006 | -0.072 | -0.03 | 0.024 | -0.105 | 0.411 (active) | -0.028 | -0.054 | 0
5 | AIMP2 (UniProt Q13155) | -0.006 | 0.015 | -0.047 | 0.05 | -0.018 | -0.12 | 0.041 | 0.029 | -0.03 | -0.032 | 0.015 | -0.015 | -0.048 | -0.002 | -0.007 | -0.009 | -0.003 | 0.045 | -0.012 | -0.007
6 | APOBEC3C (UniProt Q9NRW3) | 0.011 | 0.033 | -0.09 | -0.058 | 0.021 | 0.066 | -0.055 | 0.1 | -0.023 | 0.153 | 0.082 | -0.014 | -0.005 | 0 | 0.042 | -0.144 | -0.024 | -0.067 | -0.001 | 0.028
7 | ASCC2 (UniProt Q9H1I8) | -0.012 | 0.049 | -0.044 | 0.048 | 0.04 | -0.026 | 0.023 | -0.007 | -0.205 | -0.002 | -0.005 | -0.029 | -0.01 | -0.018 | 0.026 | -0.06 | 0.082 | 0.035 | 0.038 | -0.023
8 | AKR1C3 (UniProt P42330) | -0.03 | -0.024 | -0.039 | -0.014 | -0.036 | 0.052 | -0.003 | 0.022 | 0.022 | -0.026 | -0.007 | 0.046 | 0.209 | -0.079 | -0.038 | -0.055 | 0.04 | 0.036 | -0.059 | -0.013
9 | AFF1 isoform 2 (UniProt P51825) | -0.055 | -0.063 | 0.005 | -0.396 (active) | 0.067 | 0.341 | 0.066 | 0.064 | -0.04 | 0.696 (active) | -0.069 | 0.022 | 0.059 | 0.069 | -0.043 | -0.01 | 0.028 | -0.005 | 0.194 | 0.008
10 | ABHD16A (UniProt O95870) | 0.032 | 0.028 | 0.018 | 0.006 | -0.078 | 0.081 | -0.072 | 0.013 | 0.018 | -0.021 | -0.015 | 0.02 | 0.009 | 0.027 | -0.051 | 0.143 | -0.012 | -0.014 | -0.003 | -0.054
11 | ACOX1 isoform 2 (UniProt Q15067) | -0.003 | -0.003 | -0.004 | -0.112 | -0.012 | 0.167 | 0.043 | 0.024 | -0.01 | 0.054 | 0.104 | 0.005 | 0.065 | -0.011 | 0.019 | 0 | -0.042 | -0.018 | -0.039 | 0
12 | AFF4 (UniProt Q9UHB7) | 0.003 | -0.007 | -0.033 | 0.011 | 0.059 | 0.066 | 0 | 0 | 0.05 | 0.001 | -0.039 | -0.068 | 0.005 | 0.012 | 0.023 | 0.02 | 0.065 | 0.032 | -0.026 | 0.022
13 | ALDH18A1 (UniProt P54886) | -0.052 | -0.063 | -0.034 | 0.001 | -0.017 | -0.064 | 0.002 | 0.047 | -0.006 | 0.018 | 0 | -0.023 | -0.027 | -0.004 | 0.007 | -0.06 | -0.001 | 0.025 | 0.023 | -0.019
14 | ANXA11 (UniProt P50995) | -0.005 | -0.008 | 0.001 | -0.044 | -0.022 | 0.008 | 0.026 | 0.012 | -0.03 | 0.039 | 0.014 | -0.017 | -0.033 | -0.029 | 0.016 | 0.005 | -0.011 | -0.002 | 0.009 | 0.028
15 | APOB (UniProt P04114) | 0.054 | 0.004 | -0.003 | -0.182 | 0.104 | 0.084 | 0.015 | 0.024 | -0.091 | 0.06 | -0.002 | 0.022 | -0.096 | -0.017 | -0.038 | -0.092 | 0.033 | 0.013 | -0.035 | 0.008
